Screening data (PubChem BioAssay)
CYP2C9 inh = inhibitors of human CYP2C9; CYP2C9 Supersomes, luciferin-H conversion, luminescence; inhibition, % at 5 µM; hit rate 20% among 96,000;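 active = blocking of liver enzyme CYP2C9 beyond about 50% at 5 µM, limit read from the data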
Target sequence (P11712 whole entry, looked up): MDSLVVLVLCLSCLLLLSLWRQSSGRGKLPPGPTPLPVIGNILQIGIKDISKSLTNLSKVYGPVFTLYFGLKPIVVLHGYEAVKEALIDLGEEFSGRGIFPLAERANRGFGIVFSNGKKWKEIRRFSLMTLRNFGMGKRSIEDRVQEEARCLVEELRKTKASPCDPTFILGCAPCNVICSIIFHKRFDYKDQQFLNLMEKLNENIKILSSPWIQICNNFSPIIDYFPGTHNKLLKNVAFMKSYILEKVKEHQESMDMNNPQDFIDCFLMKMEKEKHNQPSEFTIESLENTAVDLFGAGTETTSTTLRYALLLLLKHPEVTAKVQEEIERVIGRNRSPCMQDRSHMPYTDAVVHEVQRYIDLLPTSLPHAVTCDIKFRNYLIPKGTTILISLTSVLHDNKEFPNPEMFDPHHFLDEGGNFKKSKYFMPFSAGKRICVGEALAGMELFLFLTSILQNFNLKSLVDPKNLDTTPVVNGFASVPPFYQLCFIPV
sEH inh = soluble epoxide hydrolase (human) inhibition; AID 707; hit rate 0.34% among 91,000; P34913; recombinant human sEH enzymatic activity assay; inhibition, % at 2 µM; in the data active = inhibition above about 80%
sEH act = activators of human soluble epoxide hydrolase | P34913 | purified human sEH enzymatic activity, activator screen | activation, % at 2 µM | hit rate 0.04% among 91,000; in the data active = activation above about 37%
CYP2C9 activ = CYP2C9 (human) activation | P11712 | recombinant CYP2C9, luciferin-H conversion, luminescence; active compounds read high; factor 1 = untreated enzyme, 0 = blocked | activation factor at 5 µM | hit rate 1.4% among 96,000 | AID 1024;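 active = activation factor of 2 or more for CYP2C9 at a 5 µM dose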;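 also: 0 = sulfaphenazole-blocked wells and 1 = vehicle-only wells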
CYP2C19 activ = increases human CYP2C19 enzyme activity; recombinant CYP2C19, luciferin-H EGE luminescence; active compounds read high; 0 = fully inhibited enzyme, 1 = untreated enzyme; activation factor at 5 µM; 96,000 tested, under 10 active;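 active = activation factor of at least 2 at 5 µM in the primary screen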;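 also: 0 = wells with 2.5 mM tranylcypromine and 1 = vehicle-only wells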
CYP2C19 inhib = blocks human cytochrome P450 2C19. hit rate 21% among 96,000. AID 778. inhibition, % at 5 µM. CYP2C19 Supersomes, luciferin-H EGE luminescence, 30 min;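 active = CYP2C19 inhibition above a set limit at 5 µM in the primary screen, cut at about 50% in these data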;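 also: plate controls were negative control wells for no effect and 2.5 mM tranylcypromine positive control for full effect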
An asterisk follows results filed as active; x = not tested or not shown. Compounds with a hit are over-represented: about 27% of the library has one in this group of screens.

SMILES	CYP2C9 inh	sEH inh	sEH act	CYP2C9 activ	CYP2C19 activ	CYP2C19 inhib
O=C(c1ccc(S(=O)(=O)N2CCCC2)cc1)N1CCN(Cc2ccc3c(c2)OCO3)CC1	63.4*	-8.2	7.5	0.4	0.5	46.6
CC(=O)NC1C(=O)N(C)c2ccc(Br)cc21 (stereo not given)	-1.2	2.5	0.9	1	1.1	-5.4
CCN(CC)c1ccc2cc(C(=O)Nc3cccnc3N3CCOCC3)c(=O)oc2c1	-13.4	x	x	1.1	1.1	-10.1
CN(C)c1ccc(S(=O)(=O)c2ccc(Cl)cc2)cc1	-5.3	-2.7	4.0	1.1	0.8	20.1
O=c1nc(N2CCCCC2)nc2n1CCO2	-5.4	2.0	-1.9	1.1	1	4.4
COc1cc(NC(=O)c2cc3nc(-c4ccccc4)cc(-c4ccccc4)n3n2)cc(OC)c1OC	64.5*	-8.4	10.3	0.4	0.7	33.0
Cc1ccc(N2C(=O)CSC2c2ccc3c(c2)OCO3)cc1 (stereo not given)	68.6*	-6.7	2.2	0.3	0	100.3*
CS(=O)(=O)N(CC(=O)NCCSCc1c(F)cccc1Cl)c1ccc2c(c1)OCO2	56.7*	-0.5	-2.0	0.4	0.2	79.0*
Cc1cccc(-n2nnnc2SCn2nnc3ccccc3c2=O)c1	x	7.1	-6.0	x	x	x
COc1ccc2c(c1)[nH]c1c(=O)n(Cc3ccccn3)cnc12	51.0*	2.8	-2.9	0.5	0.6	44.0
COc1ccc(-c2cc(C(F)F)n3ncc(C(=O)NCC4CCCO4)c3n2)cc1 (stereo not given)	30.1	-21.2	20.1	0.7	0.9	12.6
COC(=O)c1ccc(OC(=O)C2CC(=O)N(c3ccc(C)cc3C)C2)cc1 (stereo not given)	-4.6	-2.3	0.5	1	1	4.1
COc1ccc(OC2C(=O)N(Cc3ccc4c(c3)OCO4)C2c2sccc2C)cc1 (stereo not given)	69.2*	-4.2	7.5	0.3	0.3	74.0*
O=C(CN(C(=O)c1ccc2c(c1)OCCO2)c1ccccc1)NCC1CCCO1 (stereo not given)	65.5*	28.9	-29.8	0.3	0.6	41.5
Cc1cccc(N(CC(=O)NCC2CCCO2)C(=O)CCC(=O)Nc2cc(C)on2)c1 (stereo not given)	52.3*	x	x	0.5	0.7	33.8
O=C(CN1C(=O)c2ccccc2C1=O)N1CCN(c2ccccn2)CC1	-1.3	4.6	-2.1	1	1	1.6
COc1cccc(/C=N/NC(=O)c2ccc(-c3ccccc3)cc2)c1O	3.9	-2.2	2.0	1	1	-4.3
CC1CC(=O)C=C(O)C1C(=O)OC(C)(C)C (stereo not given)	42.1	0.9	3.4	0.6	0.9	11.2
COCCn1c(SCC(=O)c2ccc(Cl)cc2)nnc1C(C)C	11.2	-5.0	2.8	0.9	0.3	73.6*
COc1cccc(CNC(=O)c2cc3oc4ccccc4c3n2C)c1OC	-41.5	46.9	-46.6	1.4	1.1	-7.8
CCCc1cc2c(=O)c(-c3ccc4c(c3)OCCO4)coc2cc1OC(=O)c1ccco1	-15.2	-8.5	12.3	1.2	0.8	16.0
O=C(CN1CCCCC1)Nc1cccc([N+](=O)[O-])c1	-3.9	-1.0	2.1	1	1	-2.6
CC(C)C(=O)Nc1cccc(C(=O)NCCc2ccc(S(N)(=O)=O)cc2)c1	75.0*	13.2	-10.9	0.3	0.9	5.8
CCOC(=O)C1=C(Cn2cnc3ccccc32)NC(=O)NC1c1ccc(OC)cc1 (stereo not given)	66.8*	4.3	-5.2	0.3	0.5	54.1*
COc1cccc(C2C(C(=O)c3cccs3)=C(O)C(=O)N2CCCn2ccnc2)c1OC (stereo not given)	88.6*	x	x	0.1	0.2	77.2*
SMILES	CYP2C9 inh	sEH inh	sEH act	CYP2C9 activ	CYP2C19 activ	CYP2C19 inhib
CNc1nnc(-c2ccc(N(C)C)cc2)s1	x	-16.2	14.1	x	x	x
CC1(C)Cc2c(c(-c3ccccc3Cl)[nH]c(=O)c2C#N)CO1	4.1	-7.6	9.2	1	0.1	92.3*
CCN(CC)C(=O)CSc1nnc([C@@H](N)Cc2ccccc2)o1	-6.4	x	x	1.1	0.8	21.1
Cc1cc(NCCCn2ccnc2)n2nc(-c3ccc(F)cc3)cc2n1	98.0*	x	x	0	0	97.2*
Cc1ccc(Cn2cccc(NC(=O)c3ccco3)c2=O)cc1	59.8*	7.3	-7.7	0.4	0.3	72.5*
O=C(Nc1nnc(-c2ccccc2Cl)o1)c1nc2ccccc2s1	34.2	-24.6	23.3	0.7	0.3	68.6*
C/C(Cn1nc([N+](=O)[O-])cc1C)=N\NC(=O)c1cccc(Br)c1	7.6	2.8	-0.3	0.9	0.4	59.4*
CCOc1ccc(CNC(=O)c2cc3oc4ccccc4c3n2C)cc1	52.2*	39.8	-40.5	0.5	0.8	22.9
COc1ccc2oc(=O)c(C(=O)N3CCN(c4ccccc4)CC3)cc2c1	32.4	-13.2	9.9	0.7	0.7	29.8
COc1cccc(-c2csc3nc[nH]c(=O)c23)c1	7.6	10.6	-7.2	0.9	0.4	59.3*
Cn1c(=O)oc2cc(S(=O)(=O)Nc3ccc4c(c3)OCCO4)ccc21	17.5	0.3	2.2	0.8	0.7	26.9
COc1ccc(-n2c(/C=C(\C)O)nc(=O)c3c(C)cc(C)nc32)cc1	26.7	5.4	-2.9	0.7	1	4.6
Cc1ccc(C)c(OCC(=O)Nc2nc3ccc([N+](=O)[O-])cc3s2)c1C	-24.9	-1.9	1.6	1.2	1.2	-24.1
CCOc1ccc(C(=O)CN2CCN(S(=O)(=O)c3ccc(Br)cc3)CC2)cc1	8.2	1.8	-2.1	0.9	0.6	36.5
Cc1nc(N2CCC3(CC2)OCCO3)c2nnn(Cc3ccccc3F)c2n1	75.1*	-9.6	11.3	0.2	0.3	68.7*
COc1ccc(NC(=O)Cn2c(=O)sc3ccccc32)cc1	16.7	9.9	-8.2	0.8	0.5	46.3
CCOC(=O)c1c(C)[nH]c(C(=O)CSc2ccccc2)c1C	96.4*	x	x	0	0.2	84.3*
CC(C)c1nc(SCC(=O)Nc2ccc3c(c2)OCO3)n[nH]1	22.2	-3.9	2.7	0.8	0.3	73.3*
CCOC(=O)c1[nH]nc(N)c1NC(=O)c1ccc(Cl)cc1Cl	x	-3.4	1.8	x	x	x
CCOC(=O)c1ccc(NC(=O)CSc2nnc(CNc3ccc(C)cc3)n2C)cc1	x	4.3	-3.1	x	x	x
COC(=O)c1ccc(-n2c(C)ccc2-c2ccccc2)cc1	86.0*	-1.8	1.8	0.1	0.1	85.7*
CCC(c1nnc(SCC(=O)Nc2ccc(C(=O)Nc3ccccc3OC)cc2)o1)N(C)C (stereo not given)	-57.0	-6.2	9.4	1.6	0.6	35.2
COc1cccc(OC)c1C(=O)Nc1cc(C)on1	-10.6	3.1	-1.3	1.1	0.9	5.1
CSCCC(NC(=O)c1c(C)oc2c1CCCC2)C(=O)O (stereo not given)	-8.0	9.0	-10.2	1.1	1.2	-17.3
O=C(Nc1cccn(Cc2c(Cl)cccc2Cl)c1=O)c1ccccc1Cl	67.0*	-4.9	2.4	0.3	0.2	80.0*
COc1ccccc1CN1C(=O)CN(C2CCCCCC2)C(=O)C1c1ccc(F)cc1 (stereo not given)	44.2	35.3	-34.9	0.6	0.4	57.4*
Cc1cc2c(s1)c1cnn(Cc3ccccc3F)c(=O)c1n2C	4.7	-3.0	1.2	1	0.5	51.1*
CCOc1ccc(NC(=O)CCN2CCCCC2)cc1	6.2	x	x	0.9	1	1.9
CCOc1cccc(SCc2noc(C(=O)NCC3CCCO3)c2C(=O)O)c1 (stereo not given)	50.1*	-12.7	19.5	0.5	0.5	53.7*
